Data taken from PubChem BioAssay (EPA / NIEHS).
Where “and” joins values, the source holds several entries; their conditions need not be identical. Equal entries are not always repeated. Results filed as inconclusive are left out. Where a structure was tested more than once in an assay, its records may differ in their call. Calls of active or inactive are those of the source. The calls were made as follows, unless noted: active = hit-call score of the fitted dose curve at least 0.9, where 1 is the maximum; inactive = score below 0.9.

Experiments:
[1] = read-out: Monokine induced gamma interferon (MIG), CXCL9 (gene 4283); test: BSK_3C_MIG: BioMAP Diversity Plus: 3C Assay for Monokine induced gamma interferon (MIG) Biomarker Activity (AID 2283021); details: primary human endothelial cells (HUVEC); actives raise or lower the signal;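 as to AC50: MIG protein level measured by immunoassay in the treated endothelial cultures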
Outline: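 HUVEC primary endothelial cultures dosed with chemical; MIG quantified by ELISA at 24 h. Data fitted bidirectionally against DMSO control, with parallel SRB total-protein staining for cytotoxicity.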

[2] = molecular target: human Vitamin D Receptor (VDR), VDR (gene 7421) (UniProt P11473); test: ATG_VDR_TRANS: Attagene TRANS-FACTORIAL HepG2 Assay for human Vitamin D Receptor (VDR) (AID 2283022; active = hit-call score of the fitted dose curve at least 0.9, where 1 is the maximum)
Chain of human Vitamin D Receptor (VDR), VDR (gene 7421) (P11473 whole entry, looked up): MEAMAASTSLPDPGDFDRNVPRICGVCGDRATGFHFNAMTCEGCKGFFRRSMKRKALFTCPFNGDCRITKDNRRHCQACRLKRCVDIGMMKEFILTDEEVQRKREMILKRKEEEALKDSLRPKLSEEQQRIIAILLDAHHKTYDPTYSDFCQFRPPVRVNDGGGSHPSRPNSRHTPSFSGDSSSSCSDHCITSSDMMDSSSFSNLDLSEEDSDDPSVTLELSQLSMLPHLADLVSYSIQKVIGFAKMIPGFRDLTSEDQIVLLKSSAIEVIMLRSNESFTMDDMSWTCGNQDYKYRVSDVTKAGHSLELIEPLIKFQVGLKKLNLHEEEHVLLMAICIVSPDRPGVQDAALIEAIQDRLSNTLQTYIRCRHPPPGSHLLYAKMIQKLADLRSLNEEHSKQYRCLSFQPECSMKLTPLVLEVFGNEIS
Outline: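 Multiplexed TRANS reporter in HepG2; 24 h treatment; reporter mRNA by RT-PCR plus capillary electrophoresis; upregulation scored relative to DMSO.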

[3] = BSK_3C_SRB: Viability Assessment in the BioMAP Diversity Plus: 3C Assay (AID 2283023); details: primary human endothelial cells (HUVEC);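 also: cells read 24 h after compound dosing; fitted both ways against DMSO so a hit may be signal rise or drop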
Outline: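 Overt cytotoxicity is gauged in parallel confluent HUVEC cultures by SRB total-protein staining at the time of biomarker measurement, 24 h after dosing. Gain or loss of signal is fitted versus DMSO.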

[4] = read-out: Matrix Metallopeptidase 1 (MMP1), MMP1 (gene 4312); test: BSK_BE3C_MMP1: BioMAP Diversity Plus: BE3C Assay for Matrix Metallopeptidase 1 (MMP1) Biomarker Activity (AID 2283024); details: primary human bronchial epithelial cells; actives raise or lower the signal
Outline: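 Human primary bronchial epithelial cells (BE3C system) dosed for 24 h; MMP-1 quantified by ELISA. Bidirectional fit against DMSO; cytotoxicity tracked in parallel cultures by SRB total-protein staining.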

[5] = read-out: Pselectin, SELP (gene 6403); test: BSK_4H_Pselectin: BioMAP Diversity Plus: 4H Assay for Pselectin Biomarker Activity (AID 2283026); details: primary human endothelial cells (HUVEC); actives raise or lower the signal
Outline: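 Primary human umbilical vein endothelial cells were treated 24 h, and cell-surface P-selectin was then quantified by ELISA. Bidirectional fit versus DMSO; cytotoxicity checked in parallel cultures by SRB total-protein staining.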

[6] = BSK_4H_SRB: Viability Assessment in the BioMAP Diversity Plus: 4H Assay (AID 2283027); details: primary human endothelial cells (HUVEC);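 also: cells exposed to compound for 24 h before staining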;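 as to AC50: curves fitted both ways versus DMSO so AC50 may be loss or gain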
Outline: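 Absorbance at 560 nm of SRB-stained total protein served as the viability read-out in confluent primary human umbilical vein endothelium 24 h after chemical treatment. Curves were fitted bidirectionally against DMSO as negative control.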

[7] = BSK_BE3C_SRB: Viability Assessment in the BioMAP Diversity Plus: BE3C Assay (AID 2283028); details: primary human bronchial epithelial cells;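 as to AC50: fitted both ways so AC50 may mark signal gain or loss versus DMSO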
Outline: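 SRB total-protein staining (0.1%, after TCA fixation) of chemically dosed human bronchial epithelial primary cells at 24 h; DMSO serves as the negative control for bidirectional curve fitting.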

[8] = read-out: Thrombomodulin, THBD (gene 7056); test: BSK_3C_Thrombomodulin: BioMAP Diversity Plus: 3C Assay for Thrombomodulin Biomarker Activity (AID 2283029); details: primary human endothelial cells (HUVEC); actives raise or lower the signal
Outline: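 Human umbilical vein endothelial cells were exposed to chemicals for 24 h; cell-surface thrombomodulin quantified by ELISA, with bidirectional fitting against DMSO baseline.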

[9] = read-out: Urokinase-type plasminogen activator receptor (uPAR), PLAUR (gene 5329); test: BSK_4H_uPAR: BioMAP Diversity Plus: 4H Assay for Urokinase-type plasminogen activator receptor (uPAR) Biomarker Activity (AID 2283030); details: primary human endothelial cells (HUVEC); actives raise or lower the signal
Outline: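 Endpoint derived via bidirectional curve fitting against DMSO baseline; readout was ELISA detection of uPAR on umbilical vein endothelial cells at 24 h post-treatment, with SRB-stained parallel cultures assessing cytotoxicity.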

[10] = BSK_3C_Vis: BioMAP Diversity Plus: 3C Assay for Morphology Visualization (AID 2283025); details: primary human endothelial cells (HUVEC);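 also: fitted both ways so gain or loss versus DMSO counts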;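 as to AC50: light microscopy image of cell morphology used as background control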
Outline: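 Human umbilical vein endothelial cell morphology was inspected by light microscopy 24 h after chemical dosing; scored bidirectionally relative to DMSO.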

Measured: AC50

COC(=O)Cc1ccccc1
inactive: [1] | [2] | [3] | [4] | [5] | [6] | [7] | [8] | [9]

CN(C)N=O
inactive: [1] | [2] | [3] | [4] | [10] | [5] | [6] | [7] | [8] | [9]

Oc1ccc(-c2ccccc2)cc1
inactive: [1] | [2] | [3] | [4] | [10] | [5] | [6] | [7] | [8] | [9]

O=C(OC1CCCCC1)c1ccccc1C(=O)OC1CCCCC1
active: [3] 10.9 µM | [4] 4.58 µM | [5] 9.57 µM | [6] 13 µM | [9] 13 µM
inactive: [1] | [2] | [7] | [8]

C=CC(=O)OCCCCCC(C)C
inactive: [1] | [2] | [3] | [4] | [5] | [6] | [7] | [8] | [9]

CCC(C)(C)c1ccc(O)c(C(C)(C)CC)c1
active: [1] 13.3 µM | [2] 55 µM | [3] 7.65 µM | [4] 34.8 µM | [10] 6.71 µM | [5] 7.72 µM | [6] 11.7 µM | [7] 28.8 µM | [8] 34.5 µM | [9] 11.4 µM

CCOC(=O)/C=C(C)/C=C/C[C@@H](C)CCCC(C)C
inactive: [2] | [4] | [7]
active: [1] 30.8 µM | [3] 36.4 µM | [5] 25.2 µM | [6] 34.3 µM | [8] 5.42 µM | [9] 31.8 µM

C=C(C)C(=O)[O][Sn]([CH2]CCC)([CH2]CCC)[CH2]CCC
inactive: [2]
active: [1] 0.148 µM | [3] 0.148 µM | [4] 0.148 µM | [5] 0.148 µM | [6] 0.148 µM | [7] 0.148 µM | [8] 1.16 µM | [9] 0.148 µM

O=C1C2(Cl)C3(Cl)C4(Cl)C(Cl)(Cl)C5(Cl)C3(Cl)C1(Cl)C5(Cl)C24Cl (centres undefined)
inactive: [2] | [8]
active: [1] 11.4 µM | [3] 5.96 µM | [4] 10.4 µM | [5] 10.9 µM | [6] 6.58 µM | [7] 5.75 µM | [9] 9.73 µM

O=C(Nc1ccc2[nH]ccc2c1)c1cc2cc(F)ccc2n1Cc1cccc(F)c1
active: [1] 10.4 µM | [3] 8.66 µM | [4] 9.72 µM | [5] 7.85 µM | [6] 10 µM | [7] 6.76 µM | [9] 9.25 µM
inactive: [2] | [8]

CCOP(=S)(OCC)Oc1nc(Cl)c(Cl)cc1Cl
inactive: [1] | [2] | [4] | [6] | [7] | [8] | [9]
active: [3] 30.2 µM | [10] 39 µM | [5] 32 µM

NC(=S)Nc1ccccc1
inactive: [1] | [2] | [3] | [4] | [10] | [5] | [6] | [7] | [8] | [9]

COc1cc(-c2ccc(N)c(OC)c2)ccc1N
inactive: [1] | [2] | [3] | [4] | [5] | [6] | [7] | [8] | [9]
active: [4] 4.7 µM

C(=NC1CCCCC1)=NC1CCCCC1
inactive: [2] | [8]
active: [1] 28.7 µM | [3] 8.96 µM | [4] 36.5 µM | [5] 5.42 µM | [6] 5.35 µM | [7] 33.4 µM | [9] 8.81 µM

CCCCCCCCC(=O)NCc1ccc(O)c(OC)c1
inactive: [1] | [2] | [3] | [4] | [5] | [7] | [8] | [9]
active: [6] 20 µM

NC(=O)O
inactive: [1] | [2] | [3] | [4] | [10] | [5] | [6] | [7] | [8] | [9]

OCc1ccco1
inactive: [1] | [2] | [3] | [4] | [10] | [5] | [6] | [7] | [8] | [9]

Oc1c(I)cc(I)cc1I
inactive: [2] | [7] | [8]
active: [1] 34.9 µM | [3] 10.3 µM | [4] 6.77 µM | [5] 12.7 µM | [6] 20 µM | [9] 12.7 µM

C[C@]12CCC(=O)C[C@@H]1CC[C@@H]1[C@@H]2CC[C@]2(C)[C@@H](O)CC[C@@H]12
active: [3] 20.9 µM
inactive: [1] | [2] | [4] | [5] | [6] | [7] | [8] | [9]

O=C(O)C(F)(F)C(F)(F)C(F)(F)C(F)(F)C(F)(F)C(F)(F)F
inactive: [1] | [2] | [3] | [4] | [5] | [6] | [7] | [8] | [9]
active: [4] 13.6 µM

O=S(=O)(c1ccc(Cl)cc1)c1ccc(Cl)cc1
inactive: [1] | [2] | [3] | [4] | [5] | [6] | [7] | [8] | [9]

CC(C)(c1ccccc1)c1ccc(O)c(C(C)(C)c2ccccc2)c1
inactive: [2] | [8]
active: [1] 10.5 µM | [3] 8.56 µM | [4] 32.3 µM | [5] 6.57 µM | [6] 8.09 µM | [7] 25.6 µM | [9] 9.78 µM

CC(=O)C(Cl)C(=O)N(C)C (centres undefined)
active: [5] 15.6 µM
inactive: [1] | [2] | [3] | [4] | [6] | [7] | [8] | [9]

COP(=S)(OC)Oc1ccc(Sc2ccc(OP(=S)(OC)OC)cc2)cc1
active: [3] 20 µM | [5] 14.5 µM | [6] 9.79 µM
inactive: [1] | [2] | [4] | [7] | [8] | [9]

BrCCBr
inactive: [1] | [2] | [3] | [4] | [5] | [6] | [7] | [8] | [9]

ClC1=C(Cl)[C@]2(Cl)[C@H]3[C@H]([C@H]4C=C[C@H]3C4)[C@@]1(Cl)C2(Cl)Cl
inactive: [1] | [2] | [4] | [6] | [7] | [8] | [9]
active: [3] 7.55 µM | [10] 13.6 µM | [5] 7.17 µM

O=C(O)C(F)(F)C(F)(F)C(F)(F)C(F)(F)C(F)(F)C(F)(F)C(F)(F)C(F)(F)C(F)(F)C(F)(F)F
active: [1] 35.3 µM | [3] 29.4 µM | [4] 29.3 µM and 5.53 µM and 5.54 µM | [10] 37.8 µM | [5] 31 µM | [6] 31.8 µM | [7] 25.5 µM and 2.72 µM and 4.77 µM | [8] 5.29 µM | [9] 32.1 µM
inactive: [1] | [2] | [3] | [5] | [6] | [8] | [9]

O=c1[nH]c(=O)[nH]c(=O)[nH]1
inactive: [1] | [2] | [3] | [4] | [5] | [6] | [7] | [8] | [9]

CC12CC1(C)C(=O)N(c1cc(Cl)cc(Cl)c1)C2=O (centres undefined)
inactive: [1] | [2] | [3] | [4] | [5] | [6] | [7] | [8] | [9]

Nc1ccc(-c2ccc(N)c(Cl)c2)cc1Cl
inactive: [1] | [2] | [4] | [5] | [7] | [8]
active: [3] 2.21 µM | [6] 2.76 µM | [9] 10.6 µM

CCNc1nc(NC(C)(C)C)nc(SC)n1
inactive: [1] | [2] | [3] | [4] | [5] | [6] | [7] | [8] | [9]

O=Cc1cccc(Oc2ccccc2)c1
inactive: [1] | [2] | [3] | [4] | [10] | [5] | [6] | [7] | [8] | [9]

CCCCCCCCc1ccc(O)cc1
active: [1] 36 µM | [3] 31.2 µM | [4] 31.7 µM | [10] 39.3 µM | [5] 25.6 µM | [6] 34.3 µM | [7] 34.9 µM | [8] 34.3 µM | [9] 37.2 µM
inactive: [2]

CC(C)CCCCCCOC(=O)c1ccccc1C(=O)OCCCCCCC(C)C
inactive: [1] | [2] | [3] | [4] | [5] | [6] | [7] | [8] | [9]

COP(=S)(OC)Oc1ccc(S(=O)(=O)N(C)C)cc1
inactive: [1] | [2] | [3] | [4] | [5] | [6] | [7] | [8] | [9]
